# Values without a mark were called inactive. Inconclusive results are not listed. Entries that show only a call come without a potency. The source made the active and inactive calls. Calls follow the shape of the dose curve; as a rule, active = well fitted curve in the direction sought with a large enough effect in the repeat runs; inconclusive = weak or mixed curves; inactive = no such curve, though single readings can be large; an effect the other way counts as inactive or inconclusive.
# What was measured:
# [1] = A CellTox Green Cytotoxicity Assay to monitor cytotoxicity in HEK293 cells - 0 hour (AID 1224869); also: nearly all actives have a fitted effect of over 50% in size
# Outline: (§1)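 Tox21 screen in HEK293: membrane-impermeant cyanine dye fluoresces on binding dead-cell DNA; compound pinned 5 h post-seeding, plates held at 37 C, signal read repeatedly through 40 h.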
# [2] = qHTS RealTime-Glo MT Cell Viability Assay in HepG2 cells - 40 hour (AID 1224870); also: nearly all actives have a fitted effect of over 50% in size
# Outline: (§2)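 Real-time viability: cells seeded at 600 per well together with NanoLuc and cell-permeant prosubstrate, compounds added after 5 h incubation. Luminescence tracked at 0, 8, 16, 24, 32 and 40 h of exposure.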
# [3] = A CellTox Green Cytotoxicity Assay to monitor cytotoxicity in HEK293 cells - 40 hour (AID 1224871); also: nearly all actives have a fitted effect of over 45% in size
# Outline: as §1
# [4] = qHTS RealTime-Glo MT Cell Viability Assay in HepG2 cells - 8 hour (AID 1224873); also: nearly all actives have a fitted effect of over 55% in size
# Outline: as §2
# [5] = A CellTox Green Cytotoxicity Assay to monitor cytotoxicity in HEK293 cells - 24 hour (AID 1224875); also: nearly all actives have a fitted effect of over 45% in size; as to activity change: series mostly up to about 77 µM
# Outline: as §1
# [6] = qHTS RealTime-Glo MT Cell Viability Assay in HEK293 cells - 32 hour (AID 1224868); also: nearly all actives have a fitted effect of over 50% in size; as to activity change, negative = cytotoxic: top concentration of the series differs between compounds
# Outline: (§3)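 Assay medium contained NanoLuc luciferase plus cell-permeant prosubstrate, added with HEK293 cells at 600 cells/well. After 5 h at 37 C/5% CO2 compounds were added; plates stayed at 37 C for 40 h with serial luminescence reads.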
# [7] = qHTS RealTime-Glo MT Cell Viability Assay in HEK293 cells - 16 hour (AID 1224872); also: nearly all actives have a fitted effect of over 50% in size; as to activity change, negative = cytotoxicity: top concentration of the series differs between compounds
# Outline: as §3
# [8] = qHTS RealTime-Glo MT Cell Viability Assay in HEK293 cells - 40 hour (AID 1224874); details: RealTime-Glo luminescence; max response: hits give low values; also: nearly all actives have a fitted effect of over 50% in size
# Outline: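 HEK293 + NanoLuc + prosubstrate, 600 cells/well; 5 h, 37 C/5% CO2; compound 23 nL in DMSO by pintool; 37 C; luminescence read at 0, 8, 16, 24, 32 and 40 h time points.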
# [9] = qHTS RealTime-Glo MT Cell Viability Assay in HepG2 cells - 24 hour (AID 1224867); also: nearly all actives have a fitted effect of over 50% in size
# Outline: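 qHTS, HepG2, 600 cells/well, RealTime-Glo (NanoLuc + prosubstrate) added with cells; 5 h preincubation; DMSO compound addition; 37 C; luminescence at 0/8/16/24/32/40 h.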
# Potency is read from the fitted curve at half-maximal effect.
compound,measurement,setting,value
Nc1cccnc1N,Potency,[1],inactive
same,Potency,[2],inactive
same,Potency,[3],inactive
same,Potency,[4],inactive
same,Potency,[5],inactive
c1ccc(-c2ccccc2-c2ccccc2)cc1,Potency,[6],inactive
same,Potency,[1],inactive
same,Potency,[2],inactive
same,Potency,[3],inactive
same,Potency,[7],inactive
same,Potency,[4],inactive
same,max response,[8],-10.2%
same,Potency,[5],inactive
c1ccc2c(c1)-c1ccc3ccc4cccc5cc-2c1c3c45,Potency,[2],inactive
same,Potency,[4],inactive
same,max response,[8],8.42%
same,Potency,[5],inactive
O=C1CCC/C=C\CCCCCCCCCC1,Potency,[1],inactive
same,Potency,[2],inactive
same,Potency,[7],inactive
same,Potency,[4],inactive
same,max response,[8],-5.39%
same,Potency,[5],inactive
C=C[Si](C)(C)Cl,"activity change, negative = cytotoxic",[6],-3.52% [at 6.97 µM]
same,cytotoxicity,[1],-1.84% [at 6.97 µM]
same,"activity change, negative = cytotoxic",[2],24.3% [at 6.97 µM]
same,cytotoxicity increase,[3],-9.04% [at 6.97 µM]
same,"activity change, negative = cytotoxicity",[7],-7.44% [at 6.97 µM]
same,"viability change, negative = cytotoxic",[4],-15.7% [at 6.97 µM]
same,max response,[8],-5.42%
same,activity change,[5],"-5.65% [at 6.97 µM, hits give high values]"
Cc1ccc(C2OC[C@@H]3OC(c4ccc(C)cc4)O[C@H]([C@H](O)CO)[C@@H]3O2)cc1 (stereo partly drawn),Potency,[9],inactive
same,Potency,[1],inactive
same,Potency,[2],inactive
same,Potency,[4],inactive
Cc1ccc(C=O)cc1,Potency,[1],inactive
same,Potency,[2],inactive
same,Potency,[3],inactive
same,Potency,[4],inactive
same,max response,[8],7.49%
same,Potency,[5],inactive
O=C(c1ccccc1)c1ccc(Cl)cc1,Potency,[6],inactive
same,Potency,[1],inactive
same,Potency,[2],inactive
same,Potency,[3],inactive
same,Potency,[7],inactive
same,Potency,[4],inactive
same,max response,[8],0.405%
same,Potency,[5],inactive
N#Cc1ccc(C/C(=N/NC(=O)Nc2ccc(OC(F)(F)F)cc2)c2cccc(C(F)(F)F)c2)cc1,Potency,[6],inactive
same,Potency,[1],inactive
same,Potency,[3],inactive
same,Potency,[4],inactive
same,max response,[8],-2.78%
same,Potency,[5],inactive
CCCCCCCCCCCC(=O)Cl,Potency,[2],inactive
same,Potency,[3],inactive
same,Potency,[7],inactive
same,Potency,[4],inactive
same,max response,[8],0.0053%
same,Potency,[5],inactive
c1ccc2cc3c4ccccc4c4ccccc4c3cc2c1,Potency,[9],inactive
same,Potency,[1],inactive
same,Potency,[2],inactive
same,Potency,[4],inactive
same,max response,[8],-2.98%
same,Potency,[5],inactive
O=C(Cl)c1ccc(Cl)cc1Cl,Potency,[1],inactive
same,Potency,[3],49 µM (active)
same,Potency,[4],inactive
CCOc1ccc([N+](=O)[O-])cc1,Potency,[1],inactive
same,Potency,[2],inactive
same,Potency,[3],44.3 µM (active)
same,Potency,[4],inactive
same,Potency,[8],49.7 µM (active)
same,Potency,[5],44.3 µM (active)
O=C1OC(O)C(C(Cl)Cl)=C1Cl (stereo not drawn),Potency,[1],inactive
same,Potency,[3],inactive
same,Potency,[4],inactive
same,Potency,[5],inactive
CCc1cccc(C)c1N(C(=O)CS(=O)(=O)O)C(C)COC (stereo not drawn),Potency,[6],inactive
same,Potency,[1],inactive
same,Potency,[2],inactive
same,Potency,[3],inactive
same,Potency,[7],inactive
same,Potency,[4],inactive
same,max response,[8],-1.03%
same,Potency,[5],inactive
COc1c(Br)cc(Br)c(C)c1Br,Potency,[6],inactive
same,Potency,[1],inactive
same,Potency,[2],inactive
same,Potency,[3],inactive
same,Potency,[7],inactive
same,Potency,[4],inactive
same,max response,[8],1.46%
same,Potency,[5],inactive
CC1=C(/C=C/C(C)=C/C=C/C(C)=C\C(=O)O)C(C)(C)CCC1,Potency,[9],inactive
same,Potency,[1],inactive
same,Potency,[2],inactive
same,Potency,[7],inactive
same,Potency,[4],inactive
CC(CC(C)(C)C)CC(C)(C)CC(C)(C)C (stereo not drawn),Potency,[6],inactive
same,Potency,[1],inactive
same,Potency,[3],inactive
same,Potency,[4],inactive
same,max response,[8],3.32%
same,Potency,[5],inactive
CN(C/C=C/c1ccccc1)Cc1cccc2ccccc12,Potency,[1],19 µM (active)
same,Potency,[3],21.3 µM (active)
same,Potency,[7],inactive
same,Potency,[5],19 µM (active)
O=C(O)CN(CCCN(CC(=O)O)CC(=O)O)CC(=O)O,"activity change, negative = cytotoxic",[6],-12.4% [at 15.8 µM]
same,cytotoxicity,[1],-2.37% [at 15.8 µM]
same,"activity change, negative = cytotoxic",[2],22.2% [at 15.8 µM]
same,cytotoxicity increase,[3],0.268% [at 15.8 µM]
same,"activity change, negative = cytotoxicity",[7],-5.66% [at 15.8 µM]
same,"viability change, negative = cytotoxic",[4],-18.6% [at 15.8 µM]
same,max response,[8],-7.68%
same,activity change,[5],"1.78% [at 15.8 µM, hits give high values]"
Cc1cccc(C)c1C,Potency,[1],inactive
same,Potency,[2],inactive
same,Potency,[3],inactive
same,Potency,[4],inactive
same,max response,[8],4%
same,Potency,[5],inactive
NCc1cccc(C2CCN(C(=O)c3ccc(C#Cc4ccccc4F)o3)CC2)c1,Potency,[1],inactive
same,Potency,[3],54.9 µM (active)
same,Potency,[7],49 µM (active)
same,Potency,[4],49 µM (active)
same,Potency,[5],49 µM (active)
Nc1cc([N+](=O)[O-])cc(Cl)c1O,Potency,[6],inactive
same,Potency,[1],inactive
same,Potency,[2],inactive
same,Potency,[3],inactive
same,Potency,[7],inactive
same,Potency,[4],inactive
same,max response,[8],-6.05%
same,Potency,[5],inactive
O=[N+]([O-])c1ccc(CO)cc1,Potency,[1],inactive
same,Potency,[3],inactive
same,Potency,[7],inactive
same,Potency,[4],inactive
same,max response,[8],7.7%
same,Potency,[5],inactive
CC(=O)[C@]1(O)Cc2c(O)c3c(c(O)c2[C@@H](O[C@H]2C[C@H](N)[C@H](O)[C@H](C)O2)C1)C(=O)c1ccccc1C3=O,Potency,[6],0.0756 µM (active)
same,Potency,[1],inactive
same,Potency,[3],inactive
same,Potency,[7],0.535 µM (active)
same,Potency,[8],0.0601 µM (active)
same,Potency,[5],inactive
C1=CCCC1,Potency,[2],inactive
same,Potency,[4],inactive
Cc1ccc2nc(-c3ccc(N)cc3)sc2c1S(=O)(=O)O,Potency,[6],inactive
same,Potency,[1],inactive
same,Potency,[2],inactive
same,Potency,[3],inactive
same,Potency,[4],inactive
same,max response,[8],-21.6%
same,Potency,[5],inactive
CN1CCN(CCCN2c3ccccc3Sc3ccc(Cl)cc32)CC1,Potency,[9],21.3 µM (active)
same,Potency,[1],inactive
same,Potency,[4],inactive
CCCCCCCCCCCCS(=O)(=O)Cl,"activity change, negative = cytotoxic",[6],18.8% [at 15.8 µM]
same,cytotoxicity,[1],0.643% [at 15.8 µM]
same,"activity change, negative = cytotoxic",[2],12.8% [at 15.8 µM]
same,cytotoxicity increase,[3],-2.77% [at 15.8 µM]
same,"viability change, negative = cytotoxic",[4],-5.43% [at 15.8 µM]
same,max response,[8],12.1%
same,activity change,[5],"-0.292% [at 15.8 µM, hits give high values]"
Cc1c(Cl)c(=O)oc2cc(O)ccc12,Potency,[6],43.6 µM (active)
same,Potency,[1],inactive
same,Potency,[2],inactive
same,Potency,[3],inactive
same,Potency,[7],49 µM (active)
same,Potency,[4],inactive
same,Potency,[8],43.6 µM (active)
same,Potency,[5],inactive
C/C(=N\[Si](C)(C)C)O[Si](C)(C)C,Potency,[1],inactive
same,Potency,[2],inactive
same,Potency,[3],inactive
same,Potency,[7],inactive
same,Potency,[4],inactive
same,max response,[8],-1.35%
same,Potency,[5],inactive
C=CC(=O)OCC(Br)CBr (stereo not drawn),Potency,[9],inactive
same,Potency,[1],inactive
same,Potency,[2],inactive
same,Potency,[4],inactive
same,Potency,[5],inactive
CC1=CC[C@@H](C(C)(C)O)CC1,Potency,[9],inactive
same,Potency,[1],inactive
same,Potency,[3],inactive
same,Potency,[4],inactive
same,max response,[8],4.47%
same,Potency,[5],inactive
CCCCCCCC/C=C\CCCCCCCC(=O)N(CCO)CCO,Potency,[1],inactive
same,Potency,[2],inactive
same,Potency,[4],inactive
same,Potency,[8],43.5 µM (active)
CC(C)=CCC[C@H](C)CC=O,Potency,[9],inactive
same,Potency,[1],inactive
same,Potency,[2],inactive
same,Potency,[7],inactive
same,Potency,[4],inactive
same,max response,[8],11.6%
O=C(CCN1CCC(c2ccccc2)C1)c1ccc2c(c1)OCCO2 (stereo not drawn),Potency,[1],inactive
same,Potency,[2],21.3 µM (active)
same,Potency,[5],inactive

# — PubChem BioAssay (Tox21)
